# According to PubChem BioAssay:
# Values joined by “and” are separate entries in the source; they are usually repeats but may differ in a detail not shown here. Identical values can stand only once. Active and inactive are the calls of the source. Unless noted, no stated cut-off is given here; in the data, active means parasite load remaining mostly below about 12% (no sharp cut-off); inactive means mostly above about 10%.
# How the values were obtained:
# [1] = P. berghei load reduction in hepatocytes – cell-based, HepG2, luciferase luminescence, HepG2 viability, primary screen (AID 624349);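 further: 100% = mean of DMSO negative control wells on the same plate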; conditions: P. berghei liver stage in HepG2, luciferase luminescence, concentration not given here; parasite load remaining: stronger effect = lower value; viability: measured here: HepG2 viability without parasites
# [2] = EMT-state selective cytotoxicity in co-culture – imaging, PC-3E GFP, TEM4-18 mCherry, primary screen (AID 1345086;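 active means compounds killing one labelled cell type while sparing the other, by normalised counts and ratio limits, not self-fluorescent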;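 on all read-outs here: cells exposed to compound for 72 h before imaging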;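 on red/green cell ratio (normalised): normalised mesenchymal count divided by normalised epithelial count so high means epithelial killing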); conditions: PC-3E GFP / TEM4-18 mCherry co-culture, imaging cell counts, at 1 µM; for red/green cell ratio (normalised): actives lie on both sides, counts scaled to control wells, 1 = unselective
# [3] = viability loss with induced miR-34 in A549 – imaging, A549 dox-inducible miR-34, nuclei and caspase counts, primary screen (AID 1347080;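 active means compounds whose cell count with miR-34 switched on is under 0.7 times the count with it off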); conditions: A549 miR-34 inducible, Hoechst nuclei count, 48 h
# [4] = compounds altering viability of human ES cells (AID 493140; call rule not given here;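 further: cells exposed to compounds for four days before counting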); conditions: human embryonic stem cell survival screen; stronger effect = higher value
# [5] = measured here: epithelial PC-3E GFP cell survival
# [6] = measured here: mesenchymal TEM4-18 mCherry cell survival
# [7] = stronger effect = lower value, cell number ratio, induced over uninduced
# [8] = measured here: relative caspase fold change +Dox/-Dox
# [9] = measured here: total cells with miR-34 induction, stronger effect = lower value
# [10] = measured here: total cells without miR-34 induction
Compound,parasite load remaining [1],viability [1],red/green cell ratio (normalised) [2],"normalised cell number [2, 5]","normalised cell number [2, 6]","fold change [3, 7]","fold change [3, 8]","cell count [3, 9]","cell count [3, 10]",survival [4]
CC(C)C1CCC(C(=O)N[C@@H](Cc2ccccc2)C(=O)O)CC1 (some centres not stated),74.2% (inactive) and 53.3% (inactive),105% and 113%,0.92 (inactive),1.14,1.05,0.867 (inactive),4.55,11100,12800,
CC(=O)O[C@]1(C(C)=O)CCC2C3C=C(C)C4=CC(=O)CCC4(C)C3CCC21C (some centres not stated),94.3% (inactive) and 19.1% (inactive),74.8% and 83.8%,0.94 (inactive),1.18,1.11,0.897 (inactive),2.81,9250,10300,
CCOC(=O)C(C)(N)Cc1ccc(O)c(O)c1 (configuration not stated),15% (inactive),103%,1.25 (inactive),0.9,1.12,0.926 (inactive),3.34,12200,13200,
CC(=O)Nc1ccc(S(=O)(=O)Nc2onc(C)c2C)cc1,53.8% (inactive),98%,0.94 (inactive),1,0.93,0.897 (inactive),5,11800,13200,
O=C(O)C1=C(CSc2nnnn2CS(=O)(=O)O)CS[C@@H]2C(NC(=O)[C@H](O)c3ccccc3)C(=O)N12 (some centres not stated),57.8% (inactive),103%,0.95 (inactive),1.08,1.03,0.834 (inactive),4.26,10700,12900,
CCc1cc(Cl)c(OC)c(C(=O)NCC2CCCN2CC)c1O (configuration not stated),,,0.67 (inactive),1.29,0.86,0.847 (inactive),0.822,7250,8550,1.5 (inactive)
C[C@H]1O[C@@H](O[C@H]2[C@@H](O)C[C@H](O[C@H]3[C@@H](O)C[C@H](O[C@H]4CC[C@]5(C)C6CC[C@]7(C)[C@@H](C8=CC(=O)OC8)CC[C@]7(O)C6CC[C@@H]5C4)O[C@@H]3C)O[C@@H]2C)C[C@H](O)[C@@H]1O (some centres not stated),0.925% (inactive) and 0.995% (inactive),37.2% and 52.3%,0.46 (inactive),0.15,0.07,0.424 (active),1.53,190,450,
O=C(OC[C@H]1O[C@H](OC(=O)c2cc(O)c(O)c(OC(=O)c3cc(O)c(O)c(O)c3)c2)[C@H](OC(=O)c2cc(O)c(O)c(OC(=O)c3cc(O)c(O)c(O)c3)c2)[C@@H](OC(=O)c2cc(O)c(O)c(OC(=O)c3cc(O)c(O)c(O)c3)c2)[C@@H]1OC(=O)c1cc(O)c(O)c(OC(=O)c2cc(O)c(O)c(O)c2)c1)c1cc(O)c(O)c(OC(=O)c2cc(O)c(O)c(O)c2)c1,58.2% (inactive) and 73.8% (inactive),119% and 101%,1.23 (inactive),1.24,1.52,0.602 (active),1.46,4260,7070,
CC1(C)O[C@@H]2CC3C4C[C@H](F)C5=CC(=O)C=C[C@]5(C)[C@@]4(F)[C@@H](O)C[C@]3(C)[C@]2(C(=O)CO)O1 (some centres not stated),74.8% (inactive),92.9%,1.12 (inactive),1.2,1.35,0.898 (inactive),0.891,7030,7830,
CC(=O)OCC(=O)[C@@]12OC(C)(C)O[C@@H]1CC1C3C[C@H](F)C4=CC(=O)C=C[C@]4(C)[C@@]3(F)[C@@H](O)C[C@@]12C (some centres not stated),117% (inactive) and 83.7% (inactive),77.1% and 96.2%,1.1 (inactive),1.15,1.26,0.893 (inactive),0.979,6960,7790,
CC(=O)OCC(=O)[C@@]1(O)CCC2C3CCC4=CC(=O)CC[C@]4(C)[C@@]3(F)[C@@H](O)C[C@@]21C (some centres not stated),127% (inactive) and 70.7% (inactive),75.9% and 93.9%,1.57 (inactive),0.85,1.34,0.879 (inactive),1.47,6890,7830,
CC(=O)S[C@@H]1CC2=CC(=O)CC[C@]2(C)[C@H]2CC[C@@]3(C)[C@@H](CC[C@@]34CCC(=O)O4)C12 (some centres not stated),56.6% (inactive) and 46.1% (inactive),72.6% and 88.2%,1.24 (inactive),1,1.25,0.863 (inactive),2.19,10200,11900,
